According to the supplement of paper PMC11732987, “Enantioselective OTUD7B fragment discovery through chemoproteomics screening and high-throughput optimisation” (Communications Chemistry, 2025):

Experiments:
Experiment in all cases: log2 ratio of Biotin-Ahx-Ub-VS probe labelling (fragment/DMSO); higher = less target engagement (more negative = stronger competition), active = hit call of the paper (q ≤ 0.05, log2 ratio ≤ -1)
Conditions in all cases: compound concentration: 200 uM; treatment time: 3 h
USP19 = molecular target: T1, USP19 (UniProt O94966)
T1 sequence (whole entry): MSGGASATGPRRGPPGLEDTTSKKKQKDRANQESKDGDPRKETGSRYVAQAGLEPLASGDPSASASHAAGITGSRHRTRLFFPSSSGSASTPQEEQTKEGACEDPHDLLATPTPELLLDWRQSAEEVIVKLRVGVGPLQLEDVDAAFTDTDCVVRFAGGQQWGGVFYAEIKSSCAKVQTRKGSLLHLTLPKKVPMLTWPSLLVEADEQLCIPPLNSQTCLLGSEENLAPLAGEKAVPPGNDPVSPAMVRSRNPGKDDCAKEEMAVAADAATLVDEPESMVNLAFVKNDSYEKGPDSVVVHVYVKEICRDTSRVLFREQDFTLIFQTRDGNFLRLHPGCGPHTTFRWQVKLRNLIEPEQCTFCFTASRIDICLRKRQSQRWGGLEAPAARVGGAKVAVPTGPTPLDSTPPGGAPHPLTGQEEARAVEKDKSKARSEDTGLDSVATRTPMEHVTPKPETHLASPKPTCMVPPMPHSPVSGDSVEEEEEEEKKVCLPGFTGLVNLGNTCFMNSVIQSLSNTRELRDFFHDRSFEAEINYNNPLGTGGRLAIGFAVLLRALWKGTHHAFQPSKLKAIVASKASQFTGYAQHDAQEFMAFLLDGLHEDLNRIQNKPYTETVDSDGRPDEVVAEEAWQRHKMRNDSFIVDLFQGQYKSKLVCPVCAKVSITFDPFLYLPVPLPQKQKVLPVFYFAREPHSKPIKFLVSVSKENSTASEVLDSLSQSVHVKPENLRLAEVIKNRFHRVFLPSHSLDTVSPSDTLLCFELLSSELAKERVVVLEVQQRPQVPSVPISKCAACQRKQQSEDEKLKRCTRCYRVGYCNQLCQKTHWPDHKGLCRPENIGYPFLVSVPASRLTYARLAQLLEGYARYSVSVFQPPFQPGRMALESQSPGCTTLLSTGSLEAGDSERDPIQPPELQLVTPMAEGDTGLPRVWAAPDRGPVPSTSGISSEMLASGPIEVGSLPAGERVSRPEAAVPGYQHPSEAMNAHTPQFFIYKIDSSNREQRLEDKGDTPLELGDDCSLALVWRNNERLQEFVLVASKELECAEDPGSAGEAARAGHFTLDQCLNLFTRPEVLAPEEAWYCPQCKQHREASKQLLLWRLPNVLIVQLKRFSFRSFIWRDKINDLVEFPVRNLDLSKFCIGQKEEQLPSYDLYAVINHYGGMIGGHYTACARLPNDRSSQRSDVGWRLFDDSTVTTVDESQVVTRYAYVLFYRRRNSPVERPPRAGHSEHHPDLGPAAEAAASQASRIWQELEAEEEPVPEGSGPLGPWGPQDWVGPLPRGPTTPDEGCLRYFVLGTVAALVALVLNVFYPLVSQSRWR
Method in brief: (§1)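 The table lists average log2 ratios of fragment over vehicle, from an unpaired t-test on global-median-normalised Spectronaut label-free quantities. Proteins with ≥2 unique peptides were used. Samples were HEK293T lysate (495 µg) treated in triplicate with fragment at 200 µM or vehicle for 3 h, then with Biotin-Ahx-Ub-VS (0.5 µM final) for 1 h, with labelled DUBs NeutrAvidin-enriched and run by diaPASEF LC-MS/MS.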

USP22 = molecular target: T2, USP22 (UniProt Q9UPT9)
T2 sequence (whole entry): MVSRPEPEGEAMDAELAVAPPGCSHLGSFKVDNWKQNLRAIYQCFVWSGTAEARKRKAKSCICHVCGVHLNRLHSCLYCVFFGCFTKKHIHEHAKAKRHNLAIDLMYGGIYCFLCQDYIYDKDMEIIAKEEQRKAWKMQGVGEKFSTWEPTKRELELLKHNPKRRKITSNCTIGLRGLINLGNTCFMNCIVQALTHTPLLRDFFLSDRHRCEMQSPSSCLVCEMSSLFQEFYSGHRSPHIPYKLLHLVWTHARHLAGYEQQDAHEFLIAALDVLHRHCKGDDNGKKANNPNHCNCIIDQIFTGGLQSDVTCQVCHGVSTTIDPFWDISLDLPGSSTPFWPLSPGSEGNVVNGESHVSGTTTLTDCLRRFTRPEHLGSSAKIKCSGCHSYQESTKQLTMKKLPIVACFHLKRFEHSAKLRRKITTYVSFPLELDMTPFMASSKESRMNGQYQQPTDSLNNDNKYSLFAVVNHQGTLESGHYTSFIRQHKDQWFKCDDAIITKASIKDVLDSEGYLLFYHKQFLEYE
Method in brief: as §1

USP24 = USP24 (UniProt Q9UPU5)
Chain of USP24 (Q9UPU5 whole entry): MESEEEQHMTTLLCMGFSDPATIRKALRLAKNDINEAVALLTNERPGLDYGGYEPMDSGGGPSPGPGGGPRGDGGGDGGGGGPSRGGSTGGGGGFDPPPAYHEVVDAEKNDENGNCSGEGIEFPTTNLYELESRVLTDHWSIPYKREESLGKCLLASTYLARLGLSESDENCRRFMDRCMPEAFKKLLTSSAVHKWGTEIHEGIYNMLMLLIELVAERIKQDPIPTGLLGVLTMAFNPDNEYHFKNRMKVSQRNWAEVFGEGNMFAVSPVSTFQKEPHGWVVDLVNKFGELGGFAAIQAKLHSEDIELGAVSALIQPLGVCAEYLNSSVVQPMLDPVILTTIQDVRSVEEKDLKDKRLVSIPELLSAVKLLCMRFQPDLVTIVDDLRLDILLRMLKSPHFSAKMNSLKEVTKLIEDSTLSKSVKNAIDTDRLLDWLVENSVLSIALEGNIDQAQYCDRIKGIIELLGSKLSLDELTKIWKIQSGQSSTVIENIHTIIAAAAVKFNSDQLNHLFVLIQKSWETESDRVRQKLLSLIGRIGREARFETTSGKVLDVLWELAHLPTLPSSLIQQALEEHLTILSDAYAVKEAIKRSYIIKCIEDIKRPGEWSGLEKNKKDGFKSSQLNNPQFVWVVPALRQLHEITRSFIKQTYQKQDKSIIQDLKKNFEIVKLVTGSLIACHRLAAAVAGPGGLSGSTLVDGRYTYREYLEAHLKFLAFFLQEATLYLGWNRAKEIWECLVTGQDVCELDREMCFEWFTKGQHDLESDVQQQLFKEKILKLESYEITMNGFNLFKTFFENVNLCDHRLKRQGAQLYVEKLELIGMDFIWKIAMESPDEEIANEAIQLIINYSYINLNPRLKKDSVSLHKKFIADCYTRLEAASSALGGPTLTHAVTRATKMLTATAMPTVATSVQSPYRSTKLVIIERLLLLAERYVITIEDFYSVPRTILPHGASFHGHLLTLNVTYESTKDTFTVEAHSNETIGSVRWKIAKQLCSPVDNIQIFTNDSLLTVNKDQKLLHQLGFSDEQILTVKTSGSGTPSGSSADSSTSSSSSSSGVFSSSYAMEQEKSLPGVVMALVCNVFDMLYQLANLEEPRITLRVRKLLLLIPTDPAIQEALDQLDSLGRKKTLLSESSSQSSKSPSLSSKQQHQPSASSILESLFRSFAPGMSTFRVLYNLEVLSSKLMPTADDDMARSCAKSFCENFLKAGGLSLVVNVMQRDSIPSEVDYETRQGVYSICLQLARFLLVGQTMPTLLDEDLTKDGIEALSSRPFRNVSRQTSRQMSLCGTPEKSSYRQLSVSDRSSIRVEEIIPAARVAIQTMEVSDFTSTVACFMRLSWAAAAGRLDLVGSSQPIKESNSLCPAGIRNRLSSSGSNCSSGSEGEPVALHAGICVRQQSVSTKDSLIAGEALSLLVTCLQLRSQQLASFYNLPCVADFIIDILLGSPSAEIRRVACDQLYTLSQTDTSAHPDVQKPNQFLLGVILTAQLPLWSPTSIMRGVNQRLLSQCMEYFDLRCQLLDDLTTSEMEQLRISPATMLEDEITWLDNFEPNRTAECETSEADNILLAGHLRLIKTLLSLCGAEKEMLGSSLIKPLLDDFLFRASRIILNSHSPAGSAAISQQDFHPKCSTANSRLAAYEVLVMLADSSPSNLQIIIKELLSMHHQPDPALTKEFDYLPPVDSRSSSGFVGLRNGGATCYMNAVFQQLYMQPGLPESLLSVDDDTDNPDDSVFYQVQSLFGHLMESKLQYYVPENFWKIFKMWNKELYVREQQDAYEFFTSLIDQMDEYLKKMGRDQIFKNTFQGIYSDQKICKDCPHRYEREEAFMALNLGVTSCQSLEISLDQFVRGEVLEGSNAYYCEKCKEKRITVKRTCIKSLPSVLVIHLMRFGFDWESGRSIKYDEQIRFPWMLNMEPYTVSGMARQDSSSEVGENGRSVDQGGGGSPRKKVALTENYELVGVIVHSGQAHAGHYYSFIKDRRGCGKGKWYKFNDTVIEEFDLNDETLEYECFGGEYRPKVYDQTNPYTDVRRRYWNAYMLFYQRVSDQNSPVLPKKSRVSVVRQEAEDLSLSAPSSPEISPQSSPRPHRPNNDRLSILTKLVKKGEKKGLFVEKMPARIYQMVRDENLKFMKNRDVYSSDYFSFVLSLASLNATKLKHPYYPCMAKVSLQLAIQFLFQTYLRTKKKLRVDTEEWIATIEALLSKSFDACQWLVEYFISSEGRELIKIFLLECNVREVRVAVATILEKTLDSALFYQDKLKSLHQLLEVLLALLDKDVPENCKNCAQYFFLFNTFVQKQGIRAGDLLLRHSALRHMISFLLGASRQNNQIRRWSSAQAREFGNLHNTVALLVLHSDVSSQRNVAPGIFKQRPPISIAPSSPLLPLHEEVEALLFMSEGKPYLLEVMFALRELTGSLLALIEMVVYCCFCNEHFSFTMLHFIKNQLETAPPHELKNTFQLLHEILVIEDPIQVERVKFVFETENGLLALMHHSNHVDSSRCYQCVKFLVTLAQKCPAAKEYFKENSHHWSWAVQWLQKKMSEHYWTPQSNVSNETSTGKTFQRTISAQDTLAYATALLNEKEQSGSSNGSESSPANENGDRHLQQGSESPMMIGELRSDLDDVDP
Method in brief: as §1

USP25 = molecular target: T3, USP25 (UniProt Q9UHP3)
T3 sequence (whole entry): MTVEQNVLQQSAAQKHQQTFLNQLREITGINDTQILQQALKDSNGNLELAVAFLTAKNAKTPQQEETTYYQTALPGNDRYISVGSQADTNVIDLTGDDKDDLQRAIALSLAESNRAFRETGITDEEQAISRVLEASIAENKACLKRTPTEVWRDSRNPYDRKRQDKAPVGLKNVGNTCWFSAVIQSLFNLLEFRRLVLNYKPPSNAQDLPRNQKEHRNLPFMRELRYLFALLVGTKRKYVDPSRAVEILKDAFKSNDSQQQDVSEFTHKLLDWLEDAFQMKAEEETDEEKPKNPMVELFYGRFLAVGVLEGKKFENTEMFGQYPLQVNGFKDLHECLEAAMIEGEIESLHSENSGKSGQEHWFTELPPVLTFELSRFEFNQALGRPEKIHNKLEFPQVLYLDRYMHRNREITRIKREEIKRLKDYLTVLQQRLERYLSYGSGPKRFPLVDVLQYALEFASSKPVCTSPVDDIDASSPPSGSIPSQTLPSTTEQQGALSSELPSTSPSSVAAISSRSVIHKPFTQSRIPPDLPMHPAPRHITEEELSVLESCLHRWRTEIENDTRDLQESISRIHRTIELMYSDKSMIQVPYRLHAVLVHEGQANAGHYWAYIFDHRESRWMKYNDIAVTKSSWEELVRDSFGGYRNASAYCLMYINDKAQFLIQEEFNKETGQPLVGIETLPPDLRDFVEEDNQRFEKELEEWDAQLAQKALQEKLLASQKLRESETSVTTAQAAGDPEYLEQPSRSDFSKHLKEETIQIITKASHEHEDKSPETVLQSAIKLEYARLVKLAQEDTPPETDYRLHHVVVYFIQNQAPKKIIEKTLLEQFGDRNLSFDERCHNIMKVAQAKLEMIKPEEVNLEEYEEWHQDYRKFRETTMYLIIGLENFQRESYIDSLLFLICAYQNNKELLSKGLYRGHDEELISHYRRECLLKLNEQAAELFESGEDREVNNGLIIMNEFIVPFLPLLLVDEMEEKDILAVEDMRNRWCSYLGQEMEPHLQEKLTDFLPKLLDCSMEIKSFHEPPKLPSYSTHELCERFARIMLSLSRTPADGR
Method in brief: as §1

USP28 = molecular target: T4, USP28 (UniProt Q96RU2)
T4 sequence (whole entry): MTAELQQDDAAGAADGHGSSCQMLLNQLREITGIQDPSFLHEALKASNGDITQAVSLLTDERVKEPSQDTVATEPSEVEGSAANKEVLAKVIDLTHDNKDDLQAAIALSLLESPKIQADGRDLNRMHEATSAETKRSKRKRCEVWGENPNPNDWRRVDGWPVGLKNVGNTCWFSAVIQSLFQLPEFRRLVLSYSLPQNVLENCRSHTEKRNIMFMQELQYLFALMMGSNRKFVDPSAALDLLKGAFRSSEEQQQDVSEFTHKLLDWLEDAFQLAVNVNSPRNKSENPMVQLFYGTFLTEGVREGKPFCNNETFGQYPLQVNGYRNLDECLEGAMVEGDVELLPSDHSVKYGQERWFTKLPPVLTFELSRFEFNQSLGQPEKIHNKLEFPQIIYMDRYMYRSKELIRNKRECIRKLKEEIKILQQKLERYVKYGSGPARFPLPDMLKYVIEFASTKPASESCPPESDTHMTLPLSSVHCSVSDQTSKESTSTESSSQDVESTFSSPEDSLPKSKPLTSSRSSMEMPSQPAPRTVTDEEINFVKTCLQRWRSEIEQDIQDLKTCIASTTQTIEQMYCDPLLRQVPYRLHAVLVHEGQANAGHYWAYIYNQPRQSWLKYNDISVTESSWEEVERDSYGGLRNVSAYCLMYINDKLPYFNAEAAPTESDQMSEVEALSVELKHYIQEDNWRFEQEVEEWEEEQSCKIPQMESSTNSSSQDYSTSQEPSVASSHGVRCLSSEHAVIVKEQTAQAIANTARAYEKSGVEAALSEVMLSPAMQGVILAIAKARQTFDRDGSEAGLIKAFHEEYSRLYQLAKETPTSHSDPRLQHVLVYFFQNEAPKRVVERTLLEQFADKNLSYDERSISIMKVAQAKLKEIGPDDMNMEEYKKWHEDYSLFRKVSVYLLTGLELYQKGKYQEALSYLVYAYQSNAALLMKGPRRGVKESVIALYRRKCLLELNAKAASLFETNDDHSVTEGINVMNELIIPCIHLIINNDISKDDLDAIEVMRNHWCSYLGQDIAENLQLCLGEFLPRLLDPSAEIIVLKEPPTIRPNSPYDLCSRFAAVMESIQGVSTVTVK
Method in brief: as §1

Measured: log2 ratio of Biotin-Ahx-Ub-VS probe labelling

O=C(CCl)N1CCC[C@@H]1c1ccon1
inactive: USP19 -0.377 | USP22 -0.153 | USP24 -0.653 | USP25 -0.618 | USP28 -0.64
